From PubChem BioAssay
Neddylation inh: cullin neddylation inhibition; inhibition, % at 25 µM; hit rate 0.58% among 360,000; TR-FRET cullin neddylation, biochemical; in the data active = inhibition above about 36%
NPR1 activator: GC-A (human) enzyme activation | P16066 | HEK293 GC-A cells, cGMP TR-FRET, EC30 ANP; 0% at EC30 ANP, 100% saturating ANP | activation, % at 10 µM | hit rate 0.14% among 370,000 | AID 1671463; in the data active = activation above about 40%
TLR4 MyD88 comp: TLR4-MyD88 interaction inhibition in cells | O00206+Q99836 | HeLa CL3-4 TLR4/MyD88 BLA complementation, FRET ratio | inhibition, % at 8.4 µM | hit rate 0.18% among 200,000; in the data active = inhibition above about 25%;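 note: 0% = vehicle and 100% = reference inhibitor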
TLR9-MyD88 inh: TLR9-MyD88 interaction inhibition; Q9NR96+Q99836; inhibition, % at 4.98 µM; CHO BLA complementation TLR9-MyD88, CCF4 FRET ratio; hit rate 0.21% among 340,000;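 active = inhibition above the mean over all tested compounds plus 3 SD, cut at about 21% in these data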;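 note: 0% = DMSO only wells and 100% = clavulanate BLA inhibitor control wells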
NOD2-RIPK2 inh: blocks binding of human NOD2 to RIPK2. O43353. CHO BLA complementation NOD2-RIPK2, CCF4 ratio. inhibition, % at 4.98 µM. hit rate 0.38% among 360,000. AID 624267; in the data active = inhibition above about 21%;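 note: 0% = vehicle only and 100% = reference blocker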
NPR2 activator: GC-B (human) receptor activation; P20594; HEK293-GC-B cells, CNP EC30, cGMP TR-FRET; 0% at EC30 CNP, 100% saturating CNP; activation, % at 10 µM; hit rate 0.11% among 370,000; AID 1920062;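 active = activation at 10 µM reaching about 35% in either raw or pattern-adjusted values, limit read from the data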
* = called active by the depositor; x = no result shown. Most compounds without a hit are left out; they make up all but 1.2% or so of the library.

SMILES	Neddylation inh	NPR1 activator	TLR4 MyD88 comp	TLR9-MyD88 inh	NOD2-RIPK2 inh	NPR2 activator
O=S(=O)(Nc1cccnc1)c1cccc(C(F)(F)F)c1	-2	1	-1	-6	-1	3
O=C(N/N=C/c1ccc(N2CCOCC2)cc1)c1ccc(O)cc1	32	-2	x	-8	-11	-6
CN1C(=O)c2cccc(NC(=O)C3CCCCC3)c2C1=O	33	1	8	8	0	55*
O=C(c1ccc(Br)cc1)c1cc(-c2ccccn2)c(N2CCOCC2)s1	3	8	12	12	3	2
Cc1ccc(NS(=O)(=O)c2cccc(C(=O)N/N=C/c3c(C)nn(-c4ccccc4)c3N3CCCC3)c2)c(C)c1	x	-2	16	-12	-13	11
Cc1cc(C)cc(N=Cc2c(O)c3ccccc3oc2=O)c1	x	-2	1	-2	-8	-2
N#Cc1c(NC(=S)NC(=O)c2ccccc2)sc2c1CCC2	-20	4	-12	0	-3	-3
Nc1ncnc2c1ncn2[C@@H]1O[C@H](COS(=O)(=O)O)[C@@H](O)[C@H]1O	69*	4	x	-12	-20	5
CCOC(=O)Cn1nc(/C=C/c2ccc(C(C)C)cc2)ccc1=O	49*	1	-2	-9	9	-7
O=C1C=C(c2ccc(F)cc2OCc2ccccc2)C[C@@H](c2ccc3c(c2)OCO3)C1	-31	30	x	8	-2	39*
NC(=O)c1cccc(-c2coc3c(C(=O)NCc4ccccc4)cccc23)c1	3	21	x	x	3	37*
CC(C)n1cc(/C=N/Nc2ccc(C(=O)O)cc2)c2ccccc21	43*	-3	x	-3	6	1
CCCCNc1c(-c2ccc(SC(C)CC)cc2)nc2cnccn12 (configuration not stated)	-9	x	x	54*	69*	x
O=[N+]([O-])c1ccc(S(=O)(=O)c2cccc(C(F)(F)F)c2)nc1	-9	x	x	17	79*	x
Cc1cccc(C)c1Nc1c(-c2ccccn2)nc2ccccn12	41*	-5	-1	-4	4	-3
Cn1c(=O)cc(OCCCC(=O)Nc2cc(C(F)(F)F)ccn2)c2ccccc21	x	-4	x	x	x	-11
O=[N+]([O-])c1nn(-c2ccc(Cl)cc2)n(O)c1=NCc1ccccc1Cl	-42	43*	-15	-3	0	-8
Cn1c(SCC(=O)NCC2CCCO2)ncc(C(=O)Nc2ccc(Cl)cc2)c1=O (configuration not stated)	-32	45*	x	-4	-8	-11
COC(=O)[C@]12C[C@H](CC(=O)N3CCOCC3)C(=O)N(CCC3=CCCCC3)C1=C[C@H](C(C)C)O[C@@H]2C1CC1	x	-3	x	x	x	1
Cc1cc(O)c(C(=O)/C=C/c2cccc([N+](=O)[O-])c2)c(=O)o1	-17	-8	x	-6	2	-3
Cc1csc(NC(=O)c2ccc(COc3ccc(Cl)c(Cl)c3)o2)n1	x	24	x	x	x	-2
O=C(/C(=C/O)N=Nc1ccccc1)c1ccc(Cl)cc1	-14	0	-11	4	-5	-5
CC(C)n1cc(/C=C(\C#N)S(=O)(=O)c2ccccc2)c2ccccc21	12	37	-4	3	7	51*
COc1ccc(-c2ccc3c(N)c(C(=O)NC(C)C)sc3n2)cc1OC	39*	13	x	x	-7	-3
CC[C@@]1(C(=O)OC)N[C@H](CN(C)C(=O)c2ccc(C(C)(C)C)cc2)[C@@H]2C(=O)N(Cc3ccccc3)C(=O)[C@@H]21	11	-2	x	-1	-2	7
CCCCCCc1c(C)c2ccc(OCC(=O)N3CCC[C@H]3C(=O)O)c(C)c2oc1=O	49*	1	x	-8	-1	5
C[C@H]1[C@H](N(Cc2ccccc2)Cc2ccccc2)CC[C@@]23CCCN2C(=O)CCC[C@@H]13	x	-2	x	x	x	-3
COc1cc(C(=O)NCCC(c2ccccc2)c2ccccc2)cc(OC)c1OC	-19	3	x	2	2	118*
